Records with an inconclusive call do not appear. Active and inactive are the calls of the source. Unless noted, calls come from the whole dose curve; as a rule, active = well fitted curve in the direction sought with a large enough effect; inconclusive = small, poorly fitted or top-dose-only effect, or another doubt; inactive = no such curve, though single readings can be large; an effect the other way counts as inactive or inconclusive.
Assays:
[1] = biological target: DNA repair nuclease/redox regulator APEX1 (Homo sapiens) (UniProt P27695); assay: qHTS Validation Assay for Inhibitors of the Human Apurinic/apyrimidinic Endonuclease 1 (APE1) (AID 1705;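 note: TAMRA fluorescence gain over two minutes as APE1 cuts a quenched THF abasic duplex; % is set by controls: 0 for no effect and ±100 for the full control effect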)
How it was run: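 Human APE1 was preincubated with compound for 15 min at room temperature, then 50 nM (final) THF-abasic double-stranded DNA substrate bearing 5'-TAMRA and 3'-BHQ-2 was added. Incision-driven fluorescence rise (ex 525/em 598 nm) was read kinetically.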

[2] = Counterscreen for APE1 Inhibitors: Fluorescent Dye Displacement Validation Assay (AID 1707);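 note: plate controls were ThO with dsDNA and no compound for no effect and ThO without dsDNA for full effect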
How it was run: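 Signal: ThO fluorescence (ex 480 nm/em 540 nm) on binding 50 nM dsDNA; displacement by test compound reduces it. Conditions: 250 nM dye, 50 mM Tris-HCl pH7.5, 2 mM MgCl2, 50mM NaCl, 0.01% Tween-20.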

[3] = biological target: Endonuclease 4 (Escherichia coli (strain K12)) (UniProt P0A6C1); assay: Counterscreen for APE1 Inhibitors: qHTS Validation Assay for Inhibitors of Endonuclease IV (AID 1708); note: % is set by controls: 0 for no effect and ±100 for the full control effect
How it was run: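 Measured as reaction progress, the fluorescence gain between first and third kinetic reads after adding 50 nM TAMRA/BHQ-2 THF duplex to 2 nM enzyme preincubated 15 min with compound; 2 mM MgCl2, pH 7.5.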

[4] = qHTS for differential inhibitors of proliferation of Plasmodium falciparum line GB4 (AID 1816); details: Potency: Plasmodium falciparum GB4 proliferation inhibition;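 note: parasite growth measured after 72 h incubation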; note: potency is the fitted concentration of half-maximal effect;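 for activity change, negative = inhibition: 0% = vehicle DMSO and -100% = reference inhibitor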
[5] = qHTS for differential inhibitors of proliferation of Plasmodium falciparum line 3D7 (AID 1876);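 note: parasite growth measured after three days of culture; 0% = vehicle wells and -100% = reference inhibitor wells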
[6] = qHTS for differential inhibitors of proliferation of Plasmodium falciparum line D10 (AID 1877);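 note: parasites grown with compound for 72 h before DNA staining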; note: potency is the fitted concentration of half-maximal effect;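 for activity change, negative = inhibition: plate controls were vehicle wells for no effect and reference inhibitor wells for full effect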
[7] = qHTS for differential inhibitors of proliferation of Plasmodium falciparum line Dd2 (AID 1882); details: Potency: Plasmodium falciparum Dd2 proliferation inhibition; note: nearly all actives have a fitted effect of over 65% in size; note: potency is the fitted concentration of half-maximal effect;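 for activity change, negative = inhibition: compound exposure of 72 h on infected erythrocytes; plate controls were DMSO vehicle for no effect and 0.29 µM artemisinin for full effect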
How it was run: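 RBC culture, 0.3% parasitemia / 2.5% Hct final; cpd added by pin tool in DMSO; 72 h, 37 C, 5% CO2; lysis buffer + SYBR Green I, o/n RT dark; FI 485/535; norm. to artemisinin 0.29 uM and DMSO.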

[8] = qHTS for differential inhibitors of proliferation of Plasmodium falciparum line W2 (AID 1883); details: Potency: Plasmodium falciparum W2 proliferation inhibition;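 note: parasites grown with compound for 72 h before lysis and staining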; note: potency is the fitted concentration of half-maximal effect;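 for activity change, negative = inhibition: 0% = vehicle wells and -100% = control inhibitor wells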
[9] = qHTS Assay for Modulators of Human Peripheral Myelin Protein 22 (PMP22) Expression/Activity (AID 1967; active = well fitted curve in the direction sought with a large enough effect in the signal ratio; the % refers to the signal ratio;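 note: 0% = untreated cells and 100% end not stated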)
How it was run: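 MSC80 mouse Schwann cells stably carrying Pmp22 promoter–green click beetle luciferase plus EF-alpha–red luciferase control were dosed for 24h at 37 °C. Dual-colour luminescence was filter-overlap corrected; %Activity came from green/red ratio versus untreated cells.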

[10] = biological target: Ferritin light chain (Equus caballus) (UniProt P02791); assay: qHTS Validation Assay for Identification of Novel General Anesthetics (AID 2323); note: % is set by controls: 0 for no effect and ±100 for the full control effect
How it was run: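 Competitive displacement of profluorescent 1-aminoanthracene (1-AMA, 50% saturated solution in PBS) from 10 uM horse-spleen apoferritin. Compounds incubated 10 min at room temperature; fluorescence read at 380 nm excitation/535 nm emission, normalized to free 1-AMA and complex, fitted with four-parameter Hill equation.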

[11] = biological target: ATP-dependent DNA helicase Q1 (Homo sapiens) (UniProt P46063); assay: qHTS Validation Assay for Inhibitors of RecQ-Like Dna Helicase 1 (RECQ1) (AID 2353);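 note: plate controls were DMSO vehicle for no effect and enzyme-free control for full effect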
How it was run: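 RECQ1T1 50 nM; forked duplex (20 bp + 30-nt ss tails) 200 nM, ATP 2 mM final; pH 8.0, 2 mM MgCl2, 2.5 ug/ml poly(dI-dC); 15 min compound preincubation; discontinuous kinetic read over 2 h at RT.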

[12] = Validation screen for inhibitors of Lassa infection (AID 463096; calls by dose curve; note: potency is the fitted concentration of half-maximal effect)
[13] = Quantitative high throughput screen for delayed death inhibitors of the malarial parasite plastid, 96 hour incubation (AID 488745);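 note: luciferase-expressing P. falciparum in erythrocytes at 2% hematocrit and 0.1% parasitemia; % is set by controls: 0 for no effect and ±100 for the full control effect; nearly all actives have a fitted effect of over 70% in size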
How it was run: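 Luciferase-expressing P. falciparum, infected RBCs 2% Hct/0.1% parasitemia (final); 96 h cpd exposure, 37 C, 5% CO2; RPMI 1640 + 0.5% Albumax, bicarbonate, gentamycin. Readout: luminescence loss = growth inhibition.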

[14] = Quantitative high throughput screen for delayed death inhibitors of the malarial parasite plastid, 48 hour incubation (AID 488752); note: % is set by controls: 0 for no effect and ±100 for the full control effect; nearly all actives have a fitted effect of over 65% in size
How it was run: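 Luciferase-expressing P. falciparum in RBCs, 2% Hct, 0.1% parasitemia final; RPMI 1640 + 0.5% Albumax; 48 h, 37 C, 5% CO2; luminescence readout, signal drop = growth inhibition.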

[15] = biological target: M-phase phosphoprotein 8 (Homo sapiens) (UniProt Q99549); assay: qHTS Validation Assay for Inhibitors for MPP8 Chromodomain Interactions with Methylated Histone Tails (AID 488949); note: nearly all actives have a fitted effect of over 55% in size; note: potency is the fitted concentration of half-maximal effect;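 for activity change, negative = inhibition: AlphaScreen signal from MPP8 chromodomain bound to biotinylated H3K9me3 peptide; top concentration of the series differs between compounds; % is set by controls: 0 for no effect and ±100 for the full control effect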
How it was run: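 MPP8 (50 nM) was preincubated with biotinylated H3(1-18)K9me3 peptide (50 nM) in PBS pH 7.4, 0.01% Tween-20 for 30 min at room temperature, then with compounds for 30 min; binding was detected by AlphaScreen.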

[16] = biological target: Transient receptor potential cation channel subfamily V member 1 (Homo sapiens) (UniProt Q8NER1); assay: HTS Assay for Compounds that Act as Enhancers of the Vanilloid Receptor 1 (AID 488979); note: 0% is about no effect
How it was run: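 TRPV1-expressing cells loaded with Fluo-8 calcium dye; compounds added and calcium influx read kinetically for 3 min (agonist phase), then capsaicin at EC20 added and read 2 min more for enhancement. Fluorescence ex 480/em 520 nm.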

[17] = biological target: Thyrotropin receptor (Homo sapiens) (UniProt P16473); assay: qHTS Assay for Antagonists of the Thyroid Stimulating Hormone Receptor (AID 488980); note: 0% is about no effect
How it was run: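 HEK293 cells transfected with human TSHR, suspended in HEPES-buffered HBSS with 70 uM RO 20-1724, were treated with compounds plus TSH at EC80 (4 nM final). cAMP was measured by competitive HTRF (cryptate anti-cAMP antibody, cAMP-d2 acceptor).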

[18] = biological target: Thyrotropin-releasing hormone receptor (Homo sapiens) (UniProt P34981); assay: qHTS for Small Molecule Agonists and Allosteric Enhancers of Human TRH Receptor: Validation Screen for Agonists (AID 493127;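 active = calcium activation more than 3 SD above the typical response in the agonist read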;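 note: intracellular calcium rise by fluo-8 fluorescence before TRH EC20 addition; 0% is about no effect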); details: TRH receptor agonist cell assay; at 2 µM; stronger effect = higher value
How it was run: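 Read-out: intracellular calcium release measured kinetically by FDSS (fluo-8, ex 480/em 530 nm), 1 reading/s after a 10-cycle baseline. TRHR cells, 2000/well, cultured 18 h at 33.5C, dye-loaded at room temp. Compound-evoked positive calcium signal flags agonists.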

[19] = biological target: Galactokinase (Homo sapiens) (UniProt P51570); assay: qHTS Validation Assay for Inhibitors of Human Galactokinase (GALK) (AID 493189); note: 0% is about no effect
How it was run: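 GALK (5 nM) with 35 uM ATP and 100 uM galactose in HEPES pH8.0, MgCl2, NaCl, DTT, BSA; 1 h at room temperature. Residual ATP read by Kinase-Glo Plus luminescence after 10 min.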

[20] = biological target: Voltage-gated inwardly rectifying potassium channel KCNH2 (Homo sapiens) (UniProt Q12809); assay: qHTS Assay for Small Molecule Inhibitors of the Human hERG Channel Activity (AID 588834);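 note: top concentration of the series differs between compounds; % is set by controls: 0 for no effect and ±100 for the full control effect; lower thallium flux fluorescence means stronger hERG block; nearly all actives have a fitted effect of over 50% in size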
How it was run: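 In hERG-transduced U2OS cells, dye-loaded for 1 hr at room temperature in dark, test compounds incubated 10 min at 37 °C before thallium stimulation. AC50 values derived by Hill modelling of concentration-response.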

[21] = biological target: Rap guanine nucleotide exchange factor 3 (Homo sapiens) (UniProt O95398); assay: Confirmatory qHTS for agonist of cAMP-regulated guanine nucleotide exchange factor 3 (EPAC1) (AID 1645881);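 note: EPAC1 catalysed release of BODIPY-GDP from Rap1B seen as fluorescence loss; 100% = effect of cAMP agonist control; nearly all actives have a fitted effect of over 75% in size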
[22] = biological target: Rap guanine nucleotide exchange factor 4 (Homo sapiens) (UniProt Q8WZA2); assay: Confirmatory qHTS for antagonist of cAMP-regulated guanine nucleotide exchange factor 4 (EPAC2) (AID 1645885); note: % is set by controls: 0 for no effect and ±100 for the full control effect; nearly all actives have a fitted effect of over 25% in size
[23] = biological target: Rap guanine nucleotide exchange factor 3 (Homo sapiens) (UniProt O95398); assay: Counterscreen qHTS for antagonist of cAMP-regulated guanine nucleotide exchange factor 3 (EPAC1) (AID 1645888);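 note: fluorescence loss as bound BODIPY-GDP is released from Rap1B; % of control where 0% means no effect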
How it was run: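 Measured: fluorescence of BODIPY-GDP bound to Rap1B, which falls as exchange proceeds. Conditions include 50 uM competing GDP, 5 and 30 min reads, and a later cAMP challenge for antagonist detection.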

[24] = biological target: Catechol O-methyltransferase (Homo sapiens) (UniProt P21964); assay: Confirmatory Screen for Target Class Profiling of Small Molecule Inhibitors of Methyltransferases (AID 1745852); details: MTase-Glo luminescence, SAH detection, recombinant enzyme; measured here: COMT max response; stronger effect = lower value
[25] = biological target: Guanidinoacetate N-methyltransferase (Homo sapiens) (UniProt Q14353); assay: as above; details: MTase-Glo luminescence, SAH detection, recombinant enzyme; activity change, negative = inhibition: at 85.7 µM (top of the series) unless noted
[26] = biological target: Nicotinamide N-methyltransferase (Homo sapiens) (UniProt P40261); assay: as above; details: MTase-Glo luminescence, SAH detection, recombinant enzyme; measured here: NNMT max response; stronger effect = lower value
[27] = biological target: Phenylethanolamine N-methyltransferase (Homo sapiens) (UniProt P11086); assay: as above; details: MTase-Glo luminescence, SAH detection, recombinant enzyme; measured here: PNMT max response; stronger effect = lower value
[28] = qHTS for differential inhibitors of proliferation of Plasmodium falciparum line 7G8 (AID 1815);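 note: potency is the fitted concentration of half-maximal effect; parasite growth measured after three days of incubation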
[29] = qHTS for differential inhibitors of proliferation of Plasmodium falciparum line HB3 (AID 1886); details: Potency: Plasmodium falciparum HB3 proliferation inhibition;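 note: potency is the fitted concentration of half-maximal effect; parasites grown with compound for 72 h before SYBR Green readout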

M-phase phosphoprotein 8 (Homo sapiens), sequence (Q99549 whole entry, looked up): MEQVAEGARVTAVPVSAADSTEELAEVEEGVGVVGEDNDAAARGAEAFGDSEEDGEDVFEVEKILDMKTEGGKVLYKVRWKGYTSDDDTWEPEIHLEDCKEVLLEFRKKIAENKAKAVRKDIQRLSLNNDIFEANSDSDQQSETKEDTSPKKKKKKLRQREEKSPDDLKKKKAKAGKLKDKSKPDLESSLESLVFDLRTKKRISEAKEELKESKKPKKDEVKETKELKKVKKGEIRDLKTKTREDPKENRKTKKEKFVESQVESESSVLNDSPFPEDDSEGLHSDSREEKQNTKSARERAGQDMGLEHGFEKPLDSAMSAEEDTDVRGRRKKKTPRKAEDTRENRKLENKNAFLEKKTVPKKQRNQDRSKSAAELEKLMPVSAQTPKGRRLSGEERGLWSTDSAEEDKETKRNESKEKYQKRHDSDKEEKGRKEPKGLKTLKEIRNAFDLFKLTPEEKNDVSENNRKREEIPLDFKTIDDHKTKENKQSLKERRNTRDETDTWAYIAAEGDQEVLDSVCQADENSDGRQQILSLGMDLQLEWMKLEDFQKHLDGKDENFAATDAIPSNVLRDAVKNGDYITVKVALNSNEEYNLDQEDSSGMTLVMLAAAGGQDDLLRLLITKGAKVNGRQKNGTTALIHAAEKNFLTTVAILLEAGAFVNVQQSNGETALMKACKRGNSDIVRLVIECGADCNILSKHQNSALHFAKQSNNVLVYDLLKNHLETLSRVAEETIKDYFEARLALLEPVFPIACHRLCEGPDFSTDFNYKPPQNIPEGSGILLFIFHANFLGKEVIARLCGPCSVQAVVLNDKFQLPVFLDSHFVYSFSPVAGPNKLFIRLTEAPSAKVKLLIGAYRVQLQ
Catechol O-methyltransferase (Homo sapiens), sequence (P21964 whole entry, looked up): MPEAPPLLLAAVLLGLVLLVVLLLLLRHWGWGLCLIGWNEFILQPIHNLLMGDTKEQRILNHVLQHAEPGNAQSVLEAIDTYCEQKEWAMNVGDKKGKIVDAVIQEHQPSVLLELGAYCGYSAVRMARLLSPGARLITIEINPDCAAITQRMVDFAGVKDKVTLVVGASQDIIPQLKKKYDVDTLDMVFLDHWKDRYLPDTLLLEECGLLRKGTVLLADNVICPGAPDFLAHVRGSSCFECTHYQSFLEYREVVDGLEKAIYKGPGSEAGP
Ferritin light chain (Equus caballus), sequence (P02791 2-175 limits assumed): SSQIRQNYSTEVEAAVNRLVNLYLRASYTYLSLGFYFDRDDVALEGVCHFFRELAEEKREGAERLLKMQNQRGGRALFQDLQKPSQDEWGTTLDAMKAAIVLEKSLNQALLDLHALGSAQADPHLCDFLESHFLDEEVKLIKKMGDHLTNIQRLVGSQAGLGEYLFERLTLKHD
Phenylethanolamine N-methyltransferase (Homo sapiens), sequence (P11086 whole entry, looked up): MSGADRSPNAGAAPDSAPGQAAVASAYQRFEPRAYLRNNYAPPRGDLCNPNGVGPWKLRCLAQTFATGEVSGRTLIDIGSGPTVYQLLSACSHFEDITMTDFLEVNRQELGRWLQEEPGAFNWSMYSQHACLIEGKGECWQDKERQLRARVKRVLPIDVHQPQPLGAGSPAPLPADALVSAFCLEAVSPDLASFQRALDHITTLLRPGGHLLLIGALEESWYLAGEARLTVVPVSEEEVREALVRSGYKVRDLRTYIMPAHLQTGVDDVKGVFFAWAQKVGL
ATP-dependent DNA helicase Q1 (Homo sapiens), sequence (P46063 whole entry, looked up): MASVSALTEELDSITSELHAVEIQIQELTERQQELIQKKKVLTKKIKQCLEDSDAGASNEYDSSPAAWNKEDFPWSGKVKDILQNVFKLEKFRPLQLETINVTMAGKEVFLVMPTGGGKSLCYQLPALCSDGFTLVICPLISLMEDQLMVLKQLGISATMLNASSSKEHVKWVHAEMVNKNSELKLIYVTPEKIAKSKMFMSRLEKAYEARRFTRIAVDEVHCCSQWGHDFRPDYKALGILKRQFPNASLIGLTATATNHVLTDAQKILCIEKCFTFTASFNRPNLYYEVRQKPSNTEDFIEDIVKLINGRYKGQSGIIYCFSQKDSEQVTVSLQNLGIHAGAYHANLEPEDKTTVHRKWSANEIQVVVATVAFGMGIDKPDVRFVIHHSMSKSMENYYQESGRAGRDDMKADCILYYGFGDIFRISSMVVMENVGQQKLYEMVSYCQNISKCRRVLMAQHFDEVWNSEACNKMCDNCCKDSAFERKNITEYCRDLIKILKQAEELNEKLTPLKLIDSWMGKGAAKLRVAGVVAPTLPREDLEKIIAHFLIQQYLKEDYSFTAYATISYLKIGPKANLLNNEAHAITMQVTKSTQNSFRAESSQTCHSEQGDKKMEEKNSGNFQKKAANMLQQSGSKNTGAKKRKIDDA
Nicotinamide N-methyltransferase (Homo sapiens), sequence (P40261 whole entry, looked up): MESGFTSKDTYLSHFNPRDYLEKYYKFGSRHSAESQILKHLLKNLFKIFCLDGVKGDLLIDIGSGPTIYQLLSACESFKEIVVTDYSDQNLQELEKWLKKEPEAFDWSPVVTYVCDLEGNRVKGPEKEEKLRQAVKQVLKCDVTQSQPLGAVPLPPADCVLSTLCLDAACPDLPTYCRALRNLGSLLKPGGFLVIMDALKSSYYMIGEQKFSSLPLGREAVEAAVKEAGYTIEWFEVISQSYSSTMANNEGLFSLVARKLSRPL
Galactokinase (Homo sapiens), sequence (P51570 whole entry, looked up): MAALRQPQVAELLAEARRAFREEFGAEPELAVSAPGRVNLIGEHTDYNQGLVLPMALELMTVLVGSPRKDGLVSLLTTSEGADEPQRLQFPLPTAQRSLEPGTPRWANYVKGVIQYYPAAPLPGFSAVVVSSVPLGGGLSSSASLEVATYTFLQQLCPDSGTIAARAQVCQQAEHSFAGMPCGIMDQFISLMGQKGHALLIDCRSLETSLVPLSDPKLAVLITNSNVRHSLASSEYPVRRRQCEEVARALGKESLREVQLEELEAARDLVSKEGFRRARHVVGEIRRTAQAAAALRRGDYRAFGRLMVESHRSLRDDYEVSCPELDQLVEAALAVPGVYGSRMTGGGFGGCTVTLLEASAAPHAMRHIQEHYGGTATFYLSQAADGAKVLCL
Transient receptor potential cation channel subfamily V member 1 (Homo sapiens), sequence (Q8NER1 whole entry, looked up): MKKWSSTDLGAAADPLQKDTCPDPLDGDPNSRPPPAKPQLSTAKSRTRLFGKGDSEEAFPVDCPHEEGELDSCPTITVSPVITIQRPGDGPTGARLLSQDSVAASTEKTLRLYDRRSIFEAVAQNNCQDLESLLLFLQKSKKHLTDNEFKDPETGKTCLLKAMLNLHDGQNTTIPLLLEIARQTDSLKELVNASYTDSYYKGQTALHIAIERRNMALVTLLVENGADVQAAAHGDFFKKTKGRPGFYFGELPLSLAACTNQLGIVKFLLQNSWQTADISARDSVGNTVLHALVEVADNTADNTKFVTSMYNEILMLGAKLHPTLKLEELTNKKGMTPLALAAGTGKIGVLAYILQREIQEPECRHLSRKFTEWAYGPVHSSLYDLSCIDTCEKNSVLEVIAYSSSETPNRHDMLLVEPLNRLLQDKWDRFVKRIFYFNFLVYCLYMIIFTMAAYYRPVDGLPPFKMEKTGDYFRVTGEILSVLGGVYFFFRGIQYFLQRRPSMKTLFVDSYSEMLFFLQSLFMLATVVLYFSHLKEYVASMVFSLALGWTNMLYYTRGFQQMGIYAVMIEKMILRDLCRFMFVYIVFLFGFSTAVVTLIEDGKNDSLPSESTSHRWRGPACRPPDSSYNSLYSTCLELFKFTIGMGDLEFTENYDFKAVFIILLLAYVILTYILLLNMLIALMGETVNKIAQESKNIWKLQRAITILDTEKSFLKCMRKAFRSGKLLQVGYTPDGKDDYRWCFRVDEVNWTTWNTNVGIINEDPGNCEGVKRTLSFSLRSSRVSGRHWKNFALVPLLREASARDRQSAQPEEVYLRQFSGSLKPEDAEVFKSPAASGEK
DNA repair nuclease/redox regulator APEX1 (Homo sapiens), sequence (P27695 whole entry, looked up): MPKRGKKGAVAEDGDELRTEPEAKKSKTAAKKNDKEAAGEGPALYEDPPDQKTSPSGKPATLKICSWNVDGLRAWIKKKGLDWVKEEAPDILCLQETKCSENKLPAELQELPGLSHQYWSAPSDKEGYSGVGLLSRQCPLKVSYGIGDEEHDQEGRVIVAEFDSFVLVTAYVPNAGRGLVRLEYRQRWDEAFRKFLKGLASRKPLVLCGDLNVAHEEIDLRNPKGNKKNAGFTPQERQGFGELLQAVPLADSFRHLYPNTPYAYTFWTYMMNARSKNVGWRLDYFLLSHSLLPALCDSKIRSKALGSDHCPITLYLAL
Rap guanine nucleotide exchange factor 3 (Homo sapiens), sequence (O95398 whole entry, looked up): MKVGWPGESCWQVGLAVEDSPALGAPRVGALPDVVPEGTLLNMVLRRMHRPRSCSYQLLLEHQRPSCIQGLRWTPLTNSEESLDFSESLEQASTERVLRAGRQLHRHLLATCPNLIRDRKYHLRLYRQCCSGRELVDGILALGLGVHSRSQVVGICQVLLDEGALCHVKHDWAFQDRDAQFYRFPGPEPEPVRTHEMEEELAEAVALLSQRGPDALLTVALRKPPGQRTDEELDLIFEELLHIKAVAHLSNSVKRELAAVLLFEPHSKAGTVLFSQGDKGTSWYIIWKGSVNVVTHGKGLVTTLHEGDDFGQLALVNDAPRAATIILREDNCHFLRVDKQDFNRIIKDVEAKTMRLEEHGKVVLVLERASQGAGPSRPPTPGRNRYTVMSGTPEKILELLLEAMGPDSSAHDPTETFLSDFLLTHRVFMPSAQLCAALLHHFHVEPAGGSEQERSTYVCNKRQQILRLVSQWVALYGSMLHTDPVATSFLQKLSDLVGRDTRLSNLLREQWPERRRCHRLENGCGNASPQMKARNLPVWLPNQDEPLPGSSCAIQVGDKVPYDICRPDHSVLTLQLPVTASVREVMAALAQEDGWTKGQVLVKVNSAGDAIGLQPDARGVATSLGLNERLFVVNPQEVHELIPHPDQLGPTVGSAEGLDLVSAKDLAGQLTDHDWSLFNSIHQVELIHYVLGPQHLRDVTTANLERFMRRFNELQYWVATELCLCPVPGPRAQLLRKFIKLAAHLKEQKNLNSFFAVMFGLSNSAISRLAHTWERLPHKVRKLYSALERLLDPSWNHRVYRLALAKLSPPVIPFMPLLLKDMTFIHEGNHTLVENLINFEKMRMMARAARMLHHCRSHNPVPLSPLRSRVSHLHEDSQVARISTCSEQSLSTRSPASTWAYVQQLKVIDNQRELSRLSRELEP

C[C@@H]1O[C@@H](O[C@H]2C[C@@H](O)[C@]3(CO)[C@H]4[C@H](O)C[C@]5(C)[C@@H]([C@@H]6COC(=O)C6)CC[C@]5(O)[C@@H]4CC[C@]3(O)C2)[C@H](O)[C@H](O)[C@H]1O
inactive: Potency [1] | outcome [2] | Potency [3] | Potency [4] | Potency [5] | Potency [6] | Potency [7] | Potency [8] | outcome [9] | Potency [10] | outcome [11] | Potency [13] | Potency [14] | Potency [15] | outcome [16] | outcome [17] | activation [18] 1.38% | outcome [19] | Potency [20]
active: Potency [12] 1.58 µM

COc1ccc(-n2nnnc2C(c2cccs2)N2CCC(n3c(=O)[nH]c4ccccc43)CC2)cc1 (stereo not drawn)
inactive: Potency [21] | Potency [22] | outcome [23]

CC[C@H]1CN2CC[C@H]1C[C@@H]2CNCc1ccc(-c2ccccc2)cc1
4.25%: activity [26]
4.44%: activity change, negative = inhibition [25]
3.75%: activity [24]
-4.01%: activity [27]

COc1ccc(-c2cc([C@H]3CN4CC[C@H]3C[C@@H]4CN)nc(C)n2)cc1OC
2.63%: activity [27]
2.55%: activity [24]
-94.2%: activity [26]
1.77%: activity change, negative = inhibition [25]

Oc1cc2c(cc1O)[C@H]1c3ccccc3CNC1CC2 (stereo partly drawn)
inactive: Potency [1] | outcome [2] | Potency [3] | Potency [10] | outcome [11] | Potency [12] | outcome [16] | outcome [17] | activation [18] 0.812% | outcome [19]
active: Potency [28] 10 µM | Potency [4] 12.6 µM | Potency [6] 11.2 µM | Potency [7] 8.91 µM | Potency [8] 10 µM | Potency [29] 11.2 µM | Potency [15] 25.1 µM
